Hit rate of the full screen: of about 2,100 compounds, about 770 (37%) were called active.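 Rule for the calls: active = by-eye trace score of 1 for enhancers or -1 for inhibitors, so actives lie on both sides (some results past the limit were not filed as active); inactive = score 0, or 3 fluorescent, or 4 baseline rise.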 The list shows a part of the results.
molecular target: G protein-activated inward rectifier potassium channel 2 (Homo sapiens) + G protein-activated inward rectifier potassium channel 1 (Homo sapiens) (UniProt P48051+P48549); experiment: GIRK1/2 thallium flux modulators, retest, confirmation, cell-based, HEK293 rmGlu8/hGIRK1/2, FluoZin-2 (AID 623911); details: HEK293 rmGlu8/hGIRK1/2, thallium flux FluoZin-2; actives lie on both sides; glutamate co-added at its EC20 level
Sequence (P48051 whole entry, looked up): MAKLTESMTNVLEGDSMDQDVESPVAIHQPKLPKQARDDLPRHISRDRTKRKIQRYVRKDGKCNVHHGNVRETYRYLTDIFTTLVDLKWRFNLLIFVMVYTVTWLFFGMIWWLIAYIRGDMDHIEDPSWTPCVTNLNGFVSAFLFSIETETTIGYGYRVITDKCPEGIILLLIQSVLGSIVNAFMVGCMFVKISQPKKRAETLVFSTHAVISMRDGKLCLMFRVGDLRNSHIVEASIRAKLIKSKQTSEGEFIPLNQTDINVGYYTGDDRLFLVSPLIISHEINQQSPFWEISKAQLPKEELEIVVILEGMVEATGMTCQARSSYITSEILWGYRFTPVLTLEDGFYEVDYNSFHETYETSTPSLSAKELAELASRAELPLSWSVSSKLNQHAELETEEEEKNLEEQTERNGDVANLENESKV
Sequence (P48549 whole entry, looked up): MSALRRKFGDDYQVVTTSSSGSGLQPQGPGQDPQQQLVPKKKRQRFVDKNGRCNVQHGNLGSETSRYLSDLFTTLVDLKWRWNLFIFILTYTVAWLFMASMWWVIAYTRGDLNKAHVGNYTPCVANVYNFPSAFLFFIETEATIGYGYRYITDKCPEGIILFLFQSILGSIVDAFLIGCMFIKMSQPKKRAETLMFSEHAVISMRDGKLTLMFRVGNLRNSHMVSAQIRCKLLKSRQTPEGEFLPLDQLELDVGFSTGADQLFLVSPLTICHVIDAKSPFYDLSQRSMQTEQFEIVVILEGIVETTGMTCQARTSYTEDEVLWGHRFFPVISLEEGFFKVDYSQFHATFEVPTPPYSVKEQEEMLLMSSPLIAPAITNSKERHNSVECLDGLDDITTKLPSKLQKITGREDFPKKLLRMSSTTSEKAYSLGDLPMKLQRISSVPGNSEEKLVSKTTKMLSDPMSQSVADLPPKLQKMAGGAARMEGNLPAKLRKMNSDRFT

Manual score, active:
COc1ccc(C(=O)NNC(=S)NC(=O)c2ccco2)cc1 1
CC(Oc1ccc(Cl)cc1)C(=O)N/N=C/c1ccsc1 (stereo unspecified) 1
O=C(CN1CCOCC1)Nc1ccc(C2CCCCC2)cc1 1
COc1ccccc1-n1cnnc1SCC(=O)c1cc(C)n(Cc2cccs2)c1C -1
COc1ccc(/C=N/n2c(-c3cccs3)n[nH]c2=S)cc1 1
COC(=O)C(C)N(C(=O)c1cccc(Cl)c1)c1c(C)cccc1C (stereo unspecified) -1
O=C(N/N=C/c1ccc(Sc2ccccn2)o1)c1cc2ccccc2cc1O 1
Fc1ccc2nc(Nc3nc4c(F)cccc4s3)sc2c1 1
CCCN1C(=O)/C(=C/c2ccc(C)s2)NC1=S 1
S=C(Nc1ccccc1Oc1ccccc1)Nc1cccc(Cl)c1Cl 1
Cc1ccc(C)c(NC(=S)NNC(=O)c2csc3c2CCCC3)c1 1
CCOC(=O)CN(C(=O)CSc1nnc(Cc2ccccc2)n1-c1ccc(C)cc1)c1ccccc1 -1
CCCCN(C)C1=Nc2cccc3cccc1c23 -1
COc1ccc(Cn2nnnc2C(c2ccc(F)cc2)N2CCN(C3CCCC3)CC2)cc1 (stereo unspecified) -1
COc1ccc2nc(N3C(=O)/C(=C/c4ccccc4)NC3=S)sc2c1 1
CCOC(=O)C1=NN(C(=O)c2ccc(C)cc2)C(O)(c2ccc(Cl)cc2)C1 (stereo unspecified) 1
CCCCOC(=O)c1ccc(NC(=S)NC(=O)c2c(Cl)cnn2CC)cc1 1
N=c1c2c(ncn1CCN1CCOCC1)Oc1ccc3ccccc3c1C2c1ccccc1 (stereo unspecified) -1
COc1ccc(C(C)n2c(C)c3c(C)nnc(C)c3c2C)cc1 (stereo unspecified) -1
CC(Nc1nc(N2CCCC2)nc2ccccc12)c1ccccc1 (stereo unspecified) -1
CCOC(=O)c1c(C)c(C(=O)N2CCc3ccccc3C2)c(C)n1CC -1
Fc1cccc(C2NN=C(c3ccccc3)S2)c1 (stereo unspecified) 1
Cc1sc2c(c1C)CN(C1CC(C)(C)NC(C)(C)C1)CN2C(=O)c1ccco1 -1
Cc1ccc(-n2ncc3c(SCc4ccccc4)ncnc32)cc1 1
Cc1[nH]n(-c2cccc3ccccc23)c(=O)c1/C=N/c1sc2c(c1C#N)CCC2 1
S=C(NCc1ccco1)Nc1ccc(Cl)c(Cl)c1 1
COc1cccc(NC(=O)Cn2nnc(C(=O)Nc3ccccc3)c2N)c1 1
CC(Oc1ccc2ccccc2c1)C(=O)NNC(=S)NC(=O)c1ccco1 (stereo unspecified) 1
C=CCn1c(=S)[nH]c2nc3c(cc2c1=O)CCCC3 1
CCOC(=O)C(CC)Sc1nnc(COc2ccc(C)cc2)n1-c1ccccc1 (stereo unspecified) -1
CCN(CC)CCCNC(=O)c1cc(-c2ccc(Cl)c(Cl)c2)on1 -1
O=c1c2ccccc2nc(-c2cccc(Cl)c2)n1O 1
Cc1ccc(C(=O)NNC(=S)NC(=O)c2ccc(Cl)cc2)cc1 1
O=C(NNS(=O)(=O)c1cc(Cl)cc(Cl)c1)c1sccc1-n1cccc1 1
O=c1c2cc(Cl)ccc2[nH]c(=S)n1Cc1ccco1 1
CCCCCCCCCn1c2c(c(=N)c3c1CCC3)CCC2 -1
Cc1ccc(CN2C3=NCCCN3c3ccccc32)cc1 -1
O=c1c2ccccc2[nH]c(=S)n1CCCN1CCN(C2CCCCC2)CC1 -1
C=C(C)CNC(=S)N/N=C(\C)c1ccc(Cl)s1 1
CCOC(=O)c1c(NS(=O)(=O)Cc2ccccc2)sc2c1CCCC2 1
O=C(Nc1nnc(-c2ccc(Cl)cc2)o1)c1nc2ccccc2s1 1

Manual score, inactive:
COCCCNc1c2c3c(cccc3[nH]c1=O)C(=O)c1ccccc1-2 3
Cc1ccc(OCCCC(=O)Nc2nccs2)cc1 0
Cc1cccc(NC(=S)NC(=O)CCc2ccccc2)c1 0
CCCCNC(=S)NC(=O)c1ccccc1Br 0.5
Cc1cc(NC(=O)c2c(F)cccc2Cl)n(-c2nc3ccccc3[nH]2)n1 0
CN(C)c1nc2n(c(=O)n1)C(C#N)CS2 (stereo unspecified) 0
Cc1ccc(-n2nnnc2-c2nc3ccccc3s2)cc1 0
O=C(NC(=S)Nc1ccc(Cl)cn1)c1cccs1 0.5
CCN(CC)CCn1c(=S)[nH]c2cc(Cl)ccc2c1=O 0
O=C(NC(=S)Nc1cccc(Cl)c1N1CCCCC1)c1ccco1 0
O=C(C1CCCN1S(=O)(=O)c1cccc2cccnc12)N1CCn2c1nc1ccccc12 (stereo unspecified) 0
C(/C=C/C=C/Nc1ccccc1)=Nc1ccccc1 3
CCCCCCn1cnc2c(c1=O)c1nc3ccccc3nc1n2/N=C/c1ccco1 0
O=C(CSc1nnc(-c2c[nH]c3ccccc23)n1-c1ccc(F)cc1)NCc1ccco1 -0.5
CC1CCN(c2ccccc2NC(=S)NC(=O)c2cccs2)CC1 0
Cc1c(C(=O)O)sc2nc3n(c(=O)c12)CCC(C)CC3 (stereo unspecified) 0
CNC(=S)N=Nc1c(O)[nH]c2ccc(C(C)C)cc12 0
CCOC(=O)c1c(NC(=S)NCCc2ccccc2)sc2c1CC(C(C)C)OC2 (stereo unspecified) 0
CCC1(C)OCC(Cn2c3ccccc3c3ccccc32)O1 (stereo unspecified) 0
N#CC(C#N)=C1C=C2C=C(N3CCCCCC3)CCC2CC1 (stereo unspecified) 3
O=C(CSc1nnc(-c2cccnc2)o1)OC1CCCCC1 0
COc1ccc(CNC(=O)CSCc2ccccc2Cl)cc1 0
CCOC(=O)C(CCCCOc1cccc(CC)c1)C(=O)OCC 0
O=c1[nH]c2ccc(Cl)cc2c(=O)n1Cc1ccco1 0
CC1(C)Cc2ccccc2-c2nnc(SCC(=O)Nc3nc4ccccc4s3)n21 0
O=C(N/N=C1\CCCc2ccccc21)c1ccc([N+](=O)[O-])cc1 0
COC(=O)CSc1nnc(SCc2ccc(OC)cc2)s1 0
Cc1ccc(-c2cc(-c3n[nH]c(=S)o3)c3ccccc3n2)cc1 0
Cc1cccc(NC(=O)NC(=S)NC(=O)c2ccccc2)c1 0
O=S(=O)(Nc1ccc(S(=O)(=O)Nc2cccc3ccccc23)cc1)c1ccccc1 0
CC(c1ccco1)N(C(=O)c1ccccc1NS(=O)(=O)c1cc([N+](=O)[O-])ccc1Cl)c1ccccn1 (stereo unspecified) 0
Cc1cccc(-n2c(C)nc3sccc3c2=O)c1 0
Cc1ccc(SC(C)C(=O)Nc2ccc(S(=O)(=O)N3CCOCC3)cc2)cc1 (stereo unspecified) 0
CCNC(=O)NC(=O)COC(=O)CCCSc1nc2ccccc2[nH]1 0
CCOc1ccc(-n2c(SCc3nc(-c4cccs4)no3)nnc2-c2ccncc2)cc1 0
O=C(CSc1nnc2ccccn12)Nc1nsc(-c2ccccc2)n1 0
CCOC(=O)c1ccc(CNCc2ccc(Br)cc2)cc1 0
CCN(CC)c1ccc2cc(-c3nc4ccccc4[nH]3)c(=O)oc2c1 3
CC(C)CNC(=S)NC(=O)c1ccccc1Cl 0
Cc1ccc(C2CC2C(=O)NNC(=S)Nc2cccc(Cl)c2)cc1 (stereo unspecified) 0
O=C(CNC1CCCCCC1)Nc1ccc(N2CCCC2)cc1 0
CCCCCCCCc1nc(=S)[nH][nH]1 0.5
CCOc1ccccc1NC(=O)CSc1nnc(-c2ccco2)n1Cc1ccco1 0
O=C(Cc1ccccc1)NC(=S)Nc1cccc(C(F)(F)F)c1 0
CCOc1ccccc1NC(=O)Nc1cccc(C(C)=O)c1 0
O=C(NNC(=O)c1cccnc1SCc1cccc([N+](=O)[O-])c1)c1ccccn1 0
COc1ccc(C(=O)CC(=O)C(=O)NCCc2cccc(C)c2)cc1 0.5
O=C(NC(=S)Nn1cnc2c(cnn2-c2ccccc2)c1=O)c1ccc(Oc2ccccc2)cc1 0
S=c1[nH]nc(-c2cc3ccccc3o2)n1Cc1ccccc1 0.5
O=C(O)CN=C(NS(=O)(=O)c1ccccc1)c1ccccc1 0
N#CC1=C(N)Oc2n[nH]c(-c3cccs3)c2C1c1ccco1 (stereo unspecified) 3
Cn1c(SCC(=O)N2c3ccccc3CCc3ccccc32)nnc1-c1ccc(O)cc1 0
CN1CC=C2C(C#N)=C(N)C(C#N)(C#N)[C@H](c3cccc(Cl)c3)C2C1 (stereo partly specified) 3
Cc1ccc(/C=N\NC(=O)c2cc([N+](=O)[O-])cc([N+](=O)[O-])c2)o1 0
Cc1nnc(NC(=O)CCSc2ccccc2)s1 0
COc1ccc(C(=O)Nc2ccc(S(=O)(=O)NCc3ccco3)cc2)cc1OC 0
Cc1ccc(N2CC(C(=O)Oc3cccc(N4C(=O)CCC4=O)c3)CC2=O)cc1 (stereo unspecified) 0
COc1ccc(CNC(=O)C(C#N)c2nc3ccccc3nc2N2CCCC2)cc1 (stereo unspecified) 3
C=CCNC(=S)NNC(=O)COc1ccc(Cl)cc1Cl 0
Cc1c(C#N)c2ncn(CC#N)c(=O)c2n1-c1ccccc1 0
Cc1cc2[nH]c(=O)c3ccccc3n2n1 0
Cc1ccc(-n2c(CSc3nc(C)cc(C)n3)nnc2SCC(=O)NCc2ccco2)cc1 0
CC1CCc2nn(CC(=O)N3CCN(C(=O)c4ccco4)CC3)cc2C1 (stereo unspecified) 0
C/C(=N/NC(=S)Nc1ccccc1)c1ccc2c(c1)OCO2 0
CCCCn1c(NC(=O)c2ccccc2Cl)c(C#N)c2nc3ccccc3nc21 -0.5
Cc1ccc(C)c(NC(=S)c2nc3ccccc3s2)c1 0
CC(C)(C)C1CCc2[nH]nc(C(=O)O)c2C1 (stereo unspecified) 0.5
CC(=O)c1cccc(NC(=O)C2CCCN2S(=O)(=O)c2cccc3cccnc23)c1 (stereo unspecified) 0
CCn1c(=O)cc(OCC(=O)Nc2cccc(C)n2)c2ccccc21 0
CC1(C)CC(c2nc(-c3ccc(Br)cc3)cs2)CCS1 (stereo unspecified) 0

Reference: PubChem BioAssay AID623911 (Vanderbilt High Throughput Screening Facility, 2012)
